The source of these data is PubChem BioAssay AID1578 (Sanford-Burnham Center for Chemical Genomics, 2009).

Each structure is given as a SMILES string. Out of some 290,000 compounds screened, about 3,000 (1%) were called active. No stated cut-off is given here; in the data, active means inhibition mostly above about 36% (no sharp cut-off); inactive means mostly below about 34%. What follows is part of a selection rich in actives, with near analogues and random picks from the rest.

The nature of this assay: inhibition of NOD1-driven NF-kB reporter – cell-based, luminescence, uHTS, primary screen (AID 1578).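 Further: HEK-293T reporter cells stimulated with the NOD1 agonist gamma-tri-DAP.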 The conditions noted are these: NOD1-driven NF-kB luciferase reporter cells, at 4 µM, hits give high values. Background: Reporter assays use an easily measured gene product as a stand-in for the process of interest.
The inhibition is the drop in the measured response relative to a control, in per cent. Turning to `CCC/C(C)=C/c1ccc(CC)cn1`, the inhibition was 12.7% (inactive). With `O=S(=O)(c1ccc(S(=O)(=O)N2CCC(O)CC2)cc1)N1CCCC1`, the inhibition is 29.3% (inactive). In the case of `CCN(CC)c1nc(N)nc(N(c2ccccc2)c2ccccc2)n1`, the inhibition was 13.6% (inactive). Consider `COc1ccc(-c2nnc(Nc3nc4c(OC)cccc4s3)o2)cc1`, for which the inhibition is -20.8% (inactive).

Consider `COc1cc(/C=N/NC(=O)c2sc(N)c(C#N)c2C)ccc1O`, for which the inhibition was -14.2% (inactive). In the case of `CC(=O)c1cccc(NC(=O)c2cnn3ccccc23)c1`, the inhibition was -1% (inactive). On to `Cc1ccc(C(=O)CSc2ncnc3sc4c(c23)CCC(C)C4)cc1` (stereo not drawn), for which the inhibition was -2.7% (inactive).

`COc1ccc(NC2=NC(=S)N(c3ccccc3C)C23CCCCC3)cc1`: the inhibition is -2.5% (inactive).

As for `CC1(C)CC(=O)C2=C(C1)Nc1ccccc1N=C2`, the inhibition was 59.6% (active). As to `CCn1c(CC(=O)Nc2ccc(OC)cc2)nnc1SCC(=O)N1CCOCC1`, the inhibition is -21.2% (inactive). The value for `COc1ccccc1S(=O)(=O)Nc1cc(S(=O)(=O)N2CCCCC2)ccc1N1CCOCC1` was -35.7% (inactive); that for `O=C(c1ccccc1)N1CCCCC(S(=O)(=O)c2ccccc2)C1=O` (stereo not drawn) was 19.8% (inactive).

On to `COc1ccccc1NC(=O)CCCN1C(=O)C(c2ccccc2)Oc2cccnc21` (stereo not drawn), for which the inhibition is -2.8% (inactive). In the case of `O=C(Nc1ncc([N+](=O)[O-])s1)c1cccc([N+](=O)[O-])c1`, the inhibition was 10.4% (inactive). For the compound `CCn1c(-c2ccccc2)c(C(=O)O)c2ccccc21`, the inhibition was -1.6% (inactive). Take `CCCCCCc1cc2cc(C(=O)Nc3ccccc3)c(=O)oc2cc1O`: the inhibition was 34.1% (inactive).

Regarding `COc1ccc2cc(CO)c(Cl)nc2c1`, the inhibition is -28.1% (inactive). With `Nc1cc(=O)[nH]c(SCc2ccccc2Cl)n1`, the inhibition is -3.2% (inactive). Regarding `COc1cccc(CN2CCCC(C(=O)c3ccc4c(c3)OCO4)C2)c1O` (stereo not drawn), the inhibition was -27.5% (inactive). As to `CN1CCN(c2nc(-c3cccc([N+](=O)[O-])c3)nc3ccccc23)CC1`, the inhibition is -0.7% (inactive). As for `Cc1cc(C)nc(N/N=C/c2ccccc2OCc2ccccc2)n1`, the inhibition is -24.5% (inactive). Consider `Fc1ccc(OCc2nn[nH]n2)c(F)c1`, for which the inhibition was -9.1% (inactive). For `O=C(O)c1ccc(-c2ccc(-c3ccccc3)cc2)s1`, the inhibition was 93.5% (active). Take `COc1ccc(NC(=S)N2c3ccccc3CC2C)cc1OC` (stereo not drawn): the inhibition is 30.4% (active). As for `COC(=O)c1cccc(NC(=O)Cc2ccc(OC)cc2)c1C`, the inhibition was -11.4% (inactive).

In the case of `Cc1ccc(C2=NNC3(CCOC(C)(C)C3)S2)cc1` (stereo not drawn), the inhibition was 74.5% (active).

Regarding `CC1CN(C(=O)CCNC(=O)c2ccc(Cl)cc2)CC(C)O1` (stereo not drawn), the inhibition was -15.6% (inactive). As to `OCCN1CCN(c2ncnc3ccc(Br)cc23)CC1`, the inhibition is 66.7% (active). Regarding `COc1ccc(C(=O)Oc2cccc(Nc3ncnc4ccccc34)c2)cc1OC`, the inhibition is 29.6% (inactive). `COC(=O)c1ccc(CSc2cc(C)c3cc(C)cc(C)c3n2)o1`: the inhibition was 48.3% (active).

Regarding `O=[N+]([O-])c1ccc(S(=O)(=O)c2ccccc2)nc1`, the inhibition was 29% (inactive). For `CCOC(=O)c1c(-c2ccc(C)cc2)csc1NC1=NS(=O)(=O)c2ccccc21`, the inhibition was 24% (inactive). Take `CC(=O)Nc1cccc(NC(=S)Nc2ccc(F)c(Cl)c2)c1`: the inhibition was 3% (inactive). The value for `O=C(N/N=C/c1ccc(OC(=O)c2ccccc2)cc1)c1cccnc1` was -4.5% (inactive); that for `O=C(CSc1nnc(Cn2c(=O)sc3ccccc32)n1CCc1ccccc1)N1CCOCC1` was -11.3% (inactive); that for `O=[N+]([O-])c1cc(S(=O)(=O)C(F)(F)F)ccc1Sc1nc2ccccc2[nH]1` was 46.1% (inactive). Take `O=C(NCc1ccc(F)cc1)N1CCN(S(=O)(=O)c2ccccc2F)CC1`: the inhibition is -20.3% (inactive). As for `Cc1ccc(-n2nc(-c3ccccc3)cc2Nc2ccccc2N)cc1`, the inhibition was -9.6% (inactive).

`COc1ccc(NC(=O)NNC(=O)c2ccc(-c3ccccc3)cc2)cc1`: the inhibition is -26.8% (inactive). `Cc1ccc(CNC(=O)C2CCC(=O)N2Cc2ccc(C)cc2)cc1` (stereo not drawn): the inhibition is 0.2% (inactive). Regarding `O=C(NCCCN1CCN(c2ccccc2F)CC1)C1CC(=O)N(C2CCCC2)C1` (stereo not drawn), the inhibition is 14.3% (inactive). In the case of `Cc1[nH]c(=S)[nH]c(=O)c1CCCO`, the inhibition is -25.6% (inactive).

`Cc1nnc(NC(=O)CSc2ccc(-c3ccc(Cl)cc3)nn2)s1`: the inhibition is -24.7% (inactive). Take `O=C(CCl)c1ccc2c(c1)CCN2C(=O)C1CCCCC1`: the inhibition was 13% (inactive).

Consider `O=S1(=O)CCOCCCN1Cc1cccc(F)c1`, for which the inhibition is -39.7% (inactive). The same measure for `COc1ccc(C(=O)c2no[n+]([O-])c2C(=O)c2ccc(OC)cc2)cc1`: 6.8% (inactive). Consider `CC(C)Oc1ccc(C(CC(=O)O)NC(=O)C2CCCCC2)cc1` (stereo not drawn), for which the inhibition was -11.6% (inactive). With `CC(C)OC(=O)CSc1nc2c(cc1C#N)CCCCC2`, the inhibition was 111% (active). Take `CCCCc1ccc(NC(=O)C(=O)NCCN2CCN(C(=O)c3ccc([N+](=O)[O-])cc3)CC2)cc1`: the inhibition was 0.1% (inactive). `CCN(CC(=O)NCc1ccc(F)cc1)CC(=O)NC1CCCC1`: the inhibition was -35.5% (inactive).

Regarding `Cc1[nH]n(-c2ccc(Br)cc2)c(=O)c1/C=N/NC(=O)c1ccccc1`, the inhibition is 69% (inactive). In the case of `Cc1ccc2nc(-c3ccc(NC(=O)c4cccnc4)cc3)oc2c1`, the inhibition is 58.7% (active). As to `COc1ccc(C(NC(C)=O)c2cc(Cl)c3cccnc3c2O)cc1` (stereo not drawn), the inhibition was -6.4% (inactive). In the case of `CC(=O)Nc1ccc(NC(=O)c2cc(=O)c3cc(C)c(C)cc3o2)cc1`, the inhibition was -7.3% (inactive). The value for `Cc1ccc(CSC2=NCCN2S(=O)(=O)c2ccc(F)cc2)cc1` was 48.3% (active). In the case of `CCCCn1c(NC(=O)c2ccccc2Cl)c(C#N)c2nc3ccccc3nc21`, the inhibition is 20% (inactive).

Consider `CC(=O)Nc1ccc(OC(=O)c2cc3cc(Br)ccc3oc2=O)cc1`, for which the inhibition is 7.6% (inactive). As to `CC(C)c1nc2ccccc2n1CC(O)COC1CCCCC1` (stereo not drawn), the inhibition was -23.2% (inactive). As to `CCCCc1c(C)c(C#N)c2nc3ccccc3n2c1Cl`, the inhibition was 101% (active).

Turning to `Cn1c(CO)cnc1SCc1ccc(Cl)cc1`, the inhibition was -5.4% (inactive). As to `Cc1ccc(CCCOC(=O)CN2CCCCC2)cc1`, the inhibition was -29.9% (inactive).

Consider `CC(=O)C(C)Sc1nnc(-c2ccccc2F)n1C1CC1` (stereo not drawn), for which the inhibition is -26.2% (inactive). The same measure for `COc1ccc(C2c3[nH]c4ccccc4c3CCN2CCCn2cccn2)c(C)c1C` (stereo not drawn): -26.9% (inactive); for `COc1ccc(NC(=O)C(Cl)=C(Cl)Cl)cn1`: 30.7% (inactive).

For the compound `COc1ccc(Sc2nnc(Cc3ccccc3)c3ccccc23)cc1`, the inhibition was 46.4% (inactive). For the compound `COc1cccc(-c2ccc(NC(=O)C3CCCN(CCCn4cccn4)C3)cc2)c1` (stereo not drawn), the inhibition was -32.8% (inactive). Regarding `CCC(=O)Nc1ccc(Cl)c(NC(=O)c2ccccc2OC)c1`, the inhibition was 57.1% (active). The value for `Cc1ccc(S(=O)(=O)CCc2nnc(NC(=O)C3CCCCC3)s2)cc1` was 1.5% (inactive); that for `O=C(c1cc2sccc2n1Cc1ccc(F)cc1)N1CCCc2ccccc21` was -9% (inactive). The same measure for `COC(=O)c1ccc2c(c1)C(C)(C)C(/C=C/c1ccc(OC)c(OC)c1OC)=[N+]2C`: -8.7% (inactive); for `CCCCC(=O)Nc1cc(OCC)c(NC(=S)NC)cc1OCC`: -5.5% (inactive). For `CCOc1ccc(-c2ccc(SCC)nn2)cc1`, the inhibition is -47.8% (inactive). The value for `Cn1ccs/c1=N\C(=O)Nc1cccc(Cl)c1` was 110% (active); that for `O=C(c1ccccn1)c1conc1C(=O)c1ccc(Br)cc1` was 0.5% (inactive); that for `Cc1ccc(NC2=CC(=O)CC(c3ccc(Cl)cc3)C2)cc1` (stereo not drawn) was -10.3% (inactive). For the compound `c1ccc2c(CCNc3ncnc4nc[nH]c34)cccc2c1`, the inhibition is 62% (active). On to `COc1ccc(/C=C/C(=O)c2ccc[nH]2)c(OC)c1OC`, for which the inhibition is -21.2% (inactive). As for `C=CCNC(=S)N/N=C/c1ccc(-c2cccc([N+](=O)[O-])c2)o1`, the inhibition is -8.7% (inactive). Consider `O=C(N/N=C(\CC(=O)c1cccs1)C(F)(F)F)c1ccncc1`, for which the inhibition was -3.7% (inactive). Regarding `Cc1csc2c(NC3CCN(Cc4ccccc4)CC3)ncnc12`, the inhibition is 5% (inactive). The value for `N#Cc1c(Cl)nc(SCc2ccccc2)nc1-c1ccccc1` was 32.4% (inactive). Regarding `C/C(O)=c1/ccc2cccc3nc(C)nc1c23`, the inhibition was -3.6% (inactive).

In the case of `CCN(CC)C(=S)SCC(=O)c1ccccc1`, the inhibition is -25.7% (inactive). On to `CCCc1nc(NCCO)c(C#N)c2c1CCCC2`, for which the inhibition was 17.9% (inactive). Turning to `COc1ccc(NC(=O)CCNS(=O)(=O)c2cccc3nsnc23)cc1`, the inhibition is -14.3% (inactive). The value for `c1ccc(CCSc2ncnc3nc[nH]c23)cc1` was -1.6% (inactive); that for `Cc1ccc(CNC(=O)CCSCc2ccccc2C)cc1` was -14.9% (inactive). Regarding `COc1ccc(C(=O)Nc2cc(OC)c(Cl)cc2OC)cc1`, the inhibition is -33.1% (inactive). In the case of `O=C(Nc1ccc(Cn2cccn2)cc1)c1ccc(COc2ccccc2Br)cc1`, the inhibition is 60.2% (inactive).

Take `CN(C(=S)NC(=O)Cc1ccccc1)c1ccccc1`: the inhibition was -27.4% (inactive). As for `O=C(Nc1ccccc1)c1cnc2ccccc2n1`, the inhibition was -56.8% (inactive).

`COc1ncnc2c1oc1nc(C(C)C)c3c(c12)CC(C)(C)OC3`: the inhibition is -12.3% (inactive). The value for `CC(C)c1ccc(/C=N/NC(=O)CC(=O)NCc2ccccc2)cc1` was -41.2% (inactive); that for `CC12CCC(C(=O)O)(c3nc(C#N)c(C#N)nc31)C2(C)C` (stereo not drawn) was -25.8% (inactive). `CCn1c(SCC(=O)N2CCCc3ccccc32)nc2ccccc2c1=O`: the inhibition is -37.5% (inactive). The value for `CN(C(=O)n1cnc2ccccc21)c1ccccc1` was -29.2% (inactive); that for `C=C1CCC[C@]2(C)C[C@H]3OC(=O)C(CN[C@@H](C)c4ccccc4)[C@H]3CC12` (stereo partly drawn) was -16.5% (inactive); that for `O=C(c1ccccc1)c1cncc(Br)c1` was -4.9% (inactive).
